Test results as given in PubChem BioAssay (Tox21).
Results filed as inconclusive are left out. Calls of active or inactive are those of the source. The call rests on the fitted dose curve.

Key:
[1] = biological target: Acetylcholinesterase (Homo sapiens) (UniProt P22303); test: Acetylcholinesterase (AChE) small molecule antagonists: colormetric cell-based qHTS assay (AID 1347395); further: nearly all actives have a fitted effect of over 30% in size
Outline: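 Quantitative HTS in attached SH-SY5Y cells: 30 min compound exposure, then 90 min with acetylthiocholine and DTNB at 37 C; colour from thiocholine reports AChE activity.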

[2] = biological target: Acetylcholinesterase (Homo sapiens) (UniProt P22303); test: Acetylcholinesterase (AChE) small molecule antagonists: enzyme-based qHTS assay (AID 1347397); details: Potency: AChE enzyme activity inhibition; outcome: AChE enzyme activity inhibition; further: nearly all actives have a fitted effect of over 55% in size
Outline: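 Recombinant human AChE, dispensed at 50 mU/mL, was preincubated with Tox21 10K compounds or DMSO vehicle for 30 min at room temperature. DTNB plus acetylthiocholine was then added, and thiocholine was measured colorimetrically after a further 10 min.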

[3] = biological target: Acetylcholinesterase (Homo sapiens) (UniProt P22303); test: Acetylcholinesterase (AChE) small molecule antagonists: fluorescence cell-based qHTS assay (AID 1347398); details: Potency: AChE activity; outcome: AChE activity; further: nearly all actives have a fitted effect of over 50% in size
Outline: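 Human SH-SY5Y cells were plated overnight at 37 C, exposed to compound for 30 min at 37 C, 5% CO2, then given acetylthiocholine plus Thiolite Green for 40 min at room temperature; thiocholine fluorescence (Ex/Em 490/520 nm) reports endogenous AChE activity.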

[4] = biological target: Acetylcholinesterase (Homo sapiens) (UniProt P22303); test: Acetylcholinesterase (AChE) small molecule antagonists: enzyme-based qHTS assay with human liver microsomes (AID 1347399); details: Potency: qHTS inhibition; outcome: qHTS inhibition; further: nearly all actives have a fitted effect of over 60% in size
Outline: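 Recombinant human AChE (50 mU/mL in the enzyme mix) and human liver microsomes (0.25 mg/mL final) were preincubated with compound and NADPH (0.25 mg/mL final) for 30 min at 37 C. Acetylthiocholine/DTNB was then added; thiocholine was read colorimetrically after 10 min at room temperature.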
On the % scale 0 is the no-effect control and ±100 the full control effect.

Acetylcholinesterase (Homo sapiens), sequence (P22303 whole entry, looked up): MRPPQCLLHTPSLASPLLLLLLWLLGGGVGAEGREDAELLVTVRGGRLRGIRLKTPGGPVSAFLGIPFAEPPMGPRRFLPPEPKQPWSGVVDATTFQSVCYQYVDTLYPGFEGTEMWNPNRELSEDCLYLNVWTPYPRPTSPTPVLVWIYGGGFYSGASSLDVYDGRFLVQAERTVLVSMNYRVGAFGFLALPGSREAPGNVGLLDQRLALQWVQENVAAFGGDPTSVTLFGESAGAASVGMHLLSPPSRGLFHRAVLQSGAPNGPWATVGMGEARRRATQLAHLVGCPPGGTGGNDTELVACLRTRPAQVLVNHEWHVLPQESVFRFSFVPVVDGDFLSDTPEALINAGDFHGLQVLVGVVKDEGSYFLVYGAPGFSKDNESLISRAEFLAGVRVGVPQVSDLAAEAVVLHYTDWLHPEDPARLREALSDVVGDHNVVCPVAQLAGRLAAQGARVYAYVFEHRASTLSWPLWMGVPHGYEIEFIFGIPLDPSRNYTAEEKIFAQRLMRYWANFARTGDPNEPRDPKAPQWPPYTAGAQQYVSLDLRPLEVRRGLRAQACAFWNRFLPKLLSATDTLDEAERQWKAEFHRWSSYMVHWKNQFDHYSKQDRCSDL

O=C(O)c1cc(-c2ccc(F)cc2F)ccc1O
inactive: Potency [1] | Potency [2] | Potency [3] | Potency [4]

CC12CC3CC(C)(C1)CC(N)(C3)C2
inactive: Potency [1] | Potency [2] | Potency [3] | Potency [4]

CCc1cc(S(=O)(=O)O)c2cc(C(C)C)cccc1-2
inactive: Potency [1] | Potency [2] | Potency [3] | Potency [4]

COC(=O)CCCCCCCCC(=O)OC
inactive: Potency [1] | Potency [2] | Potency [3] | Potency [4]

CCCCC1CCCCC(=O)O1 (stereo unspecified)
inactive: Potency [1] | Potency [2] | Potency [3] | Potency [4]

CC(CC=O)CC(C)(C)C (stereo unspecified)
inactive: Potency [1] | Potency [2] | Potency [3] | Potency [4]

Cc1ncc([N+](=O)[O-])n1CC(C)O (stereo unspecified)
inactive: Potency [1] | Potency [2] | Potency [3] | Potency [4]

CNCc1cc(F)ccc1Oc1ccc(Cl)c(Cl)c1
inactive: Potency [1] | Potency [2] | Potency [3] | Potency [4]

CN1CCN(C2=Nc3ccccc3Oc3ccc(Cl)cc32)CC1
inactive: Potency [1] | Potency [2] | Potency [3] | Potency [4]

CC1(C)CCC(C)(C)c2cc(C(=O)Nc3ccc(C(=O)O)cc3)ccc21
inactive: Potency [1] | Potency [2] | Potency [3] | Potency [4]

CCc1cccc(CC)c1NC(=O)C(=O)O
inactive: Potency [1] | Potency [2] | Potency [3] | Potency [4]

CC(=O)N[C@@H](CC(C)C)C(=O)O
inactive: Potency [1] | Potency [2] | Potency [3] | Potency [4]

COc1ccnc(CS(=O)c2nc3ccc(OC(F)F)cc3[nH]2)c1OC (stereo unspecified)
inactive: Potency [1] | Potency [2] | Potency [3] | Potency [4]

CCN(CC)CC(=O)OCC(=O)[C@@]1(O)CC[C@H]2[C@@H]3CCC4=CC(=O)CC[C@]4(C)[C@H]3[C@@H](O)C[C@@]21C
inactive: Potency [1] | Potency [2] | Potency [3] | Potency [4]

Nc1cc(C(=O)O)ccc1Cl
inactive: Potency [1] | Potency [2] | Potency [3] | Potency [4]

CCCN(CCC)CCc1cccc2c1CC(=O)N2
inactive: Potency [1] | Potency [2] | Potency [3] | Potency [4]

Cc1occc1C(=O)Nc1ccc(C(=O)N2CCC(F)(F)/C(=C\C(=O)N3CCC(N4CCCCC4)CC3)c3ccccc32)cc1
inactive: Potency [1] | Potency [2] | Potency [3] | Potency [4]

Nc1cccc2c(N)cccc12
inactive: Potency [1] | Potency [2] | Potency [3] | Potency [4]

Nc1c(Br)cc([N+](=O)[O-])cc1Br
inactive: Potency [1] | Potency [2] | Potency [3] | Potency [4]

CC(C)COC(=O)COc1ccc(Cl)cc1Cl
inactive: Potency [1] | Potency [2] | Potency [3] | Potency [4]

CC(C(=O)O)c1ccc(CC2CCCC2=O)cc1 (stereo unspecified)
inactive: Potency [1] | Potency [2] | Potency [3] | Potency [4]

C=CCCCCCCCCCCC
inactive: activity, negative = inhibition [1] -0.0098% [at 10.5 µM] | activity change, negative = inhibition [2] 0.273% [at 10.5 µM] | activity change, negative = inhibition [3] 5.55% [at 10.5 µM] | activity change, negative = inhibition [4] 0.324% [at 10.5 µM]

Oc1cccc(O)c1O
inactive: Potency [1] | Potency [2] | Potency [3] | Potency [4]

CCOC(=O)OC(=O)OCC
inactive: Potency [1] | Potency [2] | Potency [3] | Potency [4]

O=S1OCCO1
inactive: Potency [1] | Potency [2] | Potency [3] | Potency [4]

CCC(C)(C)C(=O)O
inactive: Potency [1] | Potency [2] | Potency [3] | Potency [4]

O=P(O)(O)Oc1ccccc1
inactive: Potency [1] | Potency [2] | Potency [3] | Potency [4]

Cc1nc(-c2ccccn2)ncc1C(=O)Nn1cc(C)c2cc(F)ccc21
inactive: Potency [1] | Potency [2] | Potency [3] | Potency [4]

C=CCCCCCCCCC(=O)OCCCC
inactive: Potency [1] | Potency [2] | Potency [3] | Potency [4]

CC1=CC=C(C(C)C)CC1
inactive: Potency [1] | Potency [2] | Potency [3] | Potency [4]

CN1CCC(=C2c3ccccc3Sc3ccccc32)CC1
inactive: Potency [1] | Potency [2] | Potency [3] | Potency [4]

OCC(F)(F)F
inactive: Potency [1] | Potency [2] | Potency [3] | Potency [4]

Cc1cc(C(C)(C)C)cc(C)c1CC1=NCCN1
inactive: Potency [1] | Potency [2] | Potency [3] | Potency [4]

C=C[Si](C)(C)O[Si](C)(C)C=C
inactive: Potency [1] | Potency [2] | Potency [3] | Potency [4]

CC(C)=CCC/C(C)=C/C=N/O
inactive: Potency [1] | Potency [2] | Potency [3] | Potency [4]

C=CC(=O)O
inactive: Potency [1] | Potency [2] | Potency [3] | Potency [4]

O=C(OCCc1ccccc1)c1ccccc1
inactive: Potency [1] | Potency [2] | Potency [3] | Potency [4]

CC(C)(O)c1ccc(C(C)(C)O)cc1
inactive: Potency [1] | Potency [2] | Potency [3] | Potency [4]

COc1ccc2c(c1OC)C(=O)O[C@@H]2[C@H]1c2c(cc3c(c2OC)OCO3)CCN1C
inactive: Potency [1] | Potency [2] | Potency [3] | Potency [4]

COC(=O)C1=C(C)NC(C)=C(C(=O)OC(C)C)C1c1cccc2nonc12 (stereo unspecified)
inactive: Potency [1] | Potency [2] | Potency [3] | Potency [4]

CCCCCc1ccco1
inactive: Potency [1] | Potency [2] | Potency [3] | Potency [4]

CCOC(=O)CC(=O)C(=O)OCC
inactive: Potency [1] | Potency [2] | Potency [3] | Potency [4]

C[C@H](O)C(=O)Nc1c(I)c(C(=O)NC(CO)CO)c(I)c(C(=O)NC(CO)CO)c1I
inactive: Potency [1] | Potency [2] | Potency [3] | Potency [4]

CCOCCOCCOC(C)=O
inactive: Potency [1] | Potency [2] | Potency [3] | Potency [4]

CC(C)(C)c1cc(CCC(=O)OCCSCCOC(=O)CCc2cc(C(C)(C)C)c(O)c(C(C)(C)C)c2)cc(C(C)(C)C)c1O
inactive: Potency [1] | Potency [2] | Potency [3] | Potency [4]

COC(=O)c1cc(Cl)cc(Cl)c1
inactive: Potency [1] | Potency [2] | Potency [3] | Potency [4]

CC(O)COC(C)(C)C (stereo unspecified)
inactive: Potency [1] | Potency [2] | Potency [3] | Potency [4]

C#C[C@]1(O)CC[C@H]2[C@@H]3CCc4cc(OC5CCCC5)ccc4[C@H]3CC[C@@]21C
inactive: Potency [1] | Potency [2] | Potency [3] | Potency [4]

OC[C@H]1O[C@@H]2O[C@H]3[C@H](O)[C@@H](O)[C@@H](O[C@H]4[C@H](O)[C@@H](O)[C@@H](O[C@H]5[C@H](O)[C@@H](O)[C@@H](O[C@H]6[C@H](O)[C@@H](O)[C@@H](O[C@H]7[C@H](O)[C@@H](O)[C@@H](O[C@H]8[C@H](O)[C@@H](O)[C@@H](O[C@H]9[C@H](O)[C@@H](O)[C@@H](O[C@H]1[C@H](O)[C@H]2O)O[C@@H]9CO)O[C@@H]8CO)O[C@@H]7CO)O[C@@H]6CO)O[C@@H]5CO)O[C@@H]4CO)O[C@@H]3CO
inactive: Potency [1] | Potency [2] | Potency [3] | Potency [4]

Clc1ccnc(Cl)n1
inactive: Potency [1] | Potency [2] | Potency [3] | Potency [4]

CCN(C(=O)N(CC)c1ccccc1)c1ccccc1
inactive: Potency [1] | Potency [2] | Potency [3] | Potency [4]

c1ccc(-c2nc[nH]c2-c2ccccc2)cc1
inactive: Potency [1] | Potency [2] | Potency [3] | Potency [4]

CC(C)=C1CC[C@@H](C)CC1=O
inactive: Potency [1] | Potency [2] | Potency [3] | Potency [4]

CCC(OCCCOC)OC(C)=O (stereo unspecified)
inactive: Potency [1] | Potency [2] | Potency [3] | Potency [4]

C=C(C)C(=O)OCC(C)(C)COC(=O)C(=C)C
inactive: Potency [1] | Potency [2] | Potency [3] | Potency [4]

O=C(O)Cc1ccc(OCCNC[C@H](O)c2ccccc2)cc1
inactive: Potency [1] | Potency [2] | Potency [3] | Potency [4]

CC(=C(CCOC(=O)C(C)C)SSC(CCOC(=O)C(C)C)=C(C)N(C=O)Cc1cnc(C)nc1N)N(C=O)Cc1cnc(C)nc1N
inactive: Potency [1] | Potency [2] | Potency [3] | Potency [4]

CCO[Si](OCC)(OCC)OCC
inactive: Potency [1] | Potency [2] | Potency [3] | Potency [4]

NC(=O)N1c2ccccc2CC(=O)c2ccccc21
inactive: Potency [1] | Potency [2] | Potency [3] | Potency [4]

CC(C)=CCOc1ccc(/C=C/C(=O)c2ccc(OCC=C(C)C)cc2OCC(=O)O)cc1
inactive: Potency [1] | Potency [2] | Potency [3] | Potency [4]

CCCCCCCCCCCC(=O)[O][Sn]([CH2]CCC)([CH2]CCC)[O]C(=O)CCCCCCCCCCC
inactive: Potency [1] | Potency [2] | Potency [3] | Potency [4]

CC(C)CCCC(C)(C)O
inactive: Potency [1] | Potency [2] | Potency [3] | Potency [4]

Clc1ccc2nsnc2c1NC1=NCCN1
inactive: Potency [1] | Potency [2] | Potency [3] | Potency [4]

COCCCOCCCOC
inactive: Potency [1] | Potency [2] | Potency [3] | Potency [4]

O=C(O)c1cccnc1Nc1cccc(C(F)(F)F)c1
inactive: Potency [1] | Potency [2] | Potency [3] | Potency [4]

N#CC1(N)CCCCC1
inactive: Potency [1] | Potency [2] | Potency [3] | Potency [4]

Nc1ccc(NC(=O)c2ccc(N)cc2)cc1
inactive: Potency [1] | Potency [2] | Potency [3] | Potency [4]

COc1ccc2[nH]c(S(=O)Cc3ncc(C)c(OC)c3C)nc2n1 (stereo unspecified)
inactive: Potency [1] | Potency [2] | Potency [3] | Potency [4]

CCOc1ccc(O)cc1
inactive: Potency [1] | Potency [2] | Potency [3] | Potency [4]

CCCN(CCC)c1c([N+](=O)[O-])cc(C(F)(F)F)c(N)c1[N+](=O)[O-]
inactive: Potency [1] | Potency [2] | Potency [3] | Potency [4]

O=C(/C=C/c1ccccc1)OCCc1ccccc1
inactive: Potency [1] | Potency [2] | Potency [3] | Potency [4]

OCCCO
inactive: Potency [1] | Potency [2] | Potency [3] | Potency [4]

Brc1cc2ccccc2c2ccccc12
inactive: Potency [1] | Potency [2] | Potency [3] | Potency [4]

O=C(Cn1ccnc1[N+](=O)[O-])NCCO
inactive: Potency [1] | Potency [2] | Potency [3] | Potency [4]
